Source: PubChem
Most compounds without a hit are left out; they make up all but 5% or so of the library.
VACV mCherry inh: inhibitors of vaccinia virus infection (mCherry reporter signal); actives 0.63% (n = 310,000); Potency, µM (series often up to 36.5 µM), usual class: inhibitors; AID 720579; Vaccinia virus mCherry reporter infection, fluorescence; calls by dose curve; tested in A549 cells; note: nearly all actives have a fitted effect of over 35% in size
Tb PYK inh: T. brucei pyruvate kinase inhibition; Q57TT1; actives 0.12% (n = 410,000); Potency, µM (series often up to 76.8 µM), usual class: inhibitors; AID 624173; TbPYK enzyme, Kinase-Glo Plus ATP luminescence, 45 min; note: nearly all actives have a fitted effect of over 50% in size
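T. brucei PYK with substrate was exposed to pin-transferred compounds across a concentration series, then started with 130 uM ADP (final). After 45 min at room temperature, Kinase-Glo Plus luminescence was read, normalized and curve-fitted.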
Vaccinia Venus: inhibitors of vaccinia virus (Venus reporter) | Vaccinia virus Venus reporter expression, fluorescence | Potency, µM (highest dose often 36.5 µM), actives largely listed as inhibitors | actives 0.46% (n = 330,000); calls by dose curve; tested in A549 cells; note: nearly all actives have a fitted effect of over 30% in size
LmPK inhibitor: inhibitors of Leishmania mexicana pyruvate kinase; AID 1721; purified LmPK, Kinase-Glo ATP luminescence, 1 h; actives 0.37% (n = 290,000); Potency, µM (titrated, usually from 57.5 µM), hits mostly inhibitors
Target sequence (Q27686 whole entry, looked up): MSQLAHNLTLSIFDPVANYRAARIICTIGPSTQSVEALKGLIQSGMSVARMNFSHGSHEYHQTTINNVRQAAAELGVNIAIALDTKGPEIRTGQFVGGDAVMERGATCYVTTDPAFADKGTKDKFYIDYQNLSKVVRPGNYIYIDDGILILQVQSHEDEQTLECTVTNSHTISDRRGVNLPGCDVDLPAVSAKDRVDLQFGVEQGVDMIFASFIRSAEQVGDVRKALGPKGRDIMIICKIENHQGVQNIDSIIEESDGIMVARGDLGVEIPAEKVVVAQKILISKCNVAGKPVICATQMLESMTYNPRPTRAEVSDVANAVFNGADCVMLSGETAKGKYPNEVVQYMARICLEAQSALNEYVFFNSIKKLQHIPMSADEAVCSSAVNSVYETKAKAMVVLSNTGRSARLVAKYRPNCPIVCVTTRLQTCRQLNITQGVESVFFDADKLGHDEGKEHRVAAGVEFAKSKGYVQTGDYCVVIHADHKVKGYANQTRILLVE
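0.1 nM LmPK, 0.5 mM PEP, 0.1 mM ADP; 50 mM imidazole pH 7.2, 7 mM MgCl2, 50 mM KCl; 1 h RT. Kinase-Glo luminescence readout, normalized to no-enzyme (full inhibition) and uninhibited wells.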
HCMV inh: blocks human cytomegalovirus replication; actives 4.5% (n = 410,000); HFF cells, HCMV-luciferase reporter, 72 h; active compounds read low; activity change, negative = inhibition, % at 57.5 µM; in the data active = activity change below about -60%; inconclusive = no clear call, values can overlap the other calls; inactive = above about -39%
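Inhibition of viral replication was scored as loss of reporter luminescence in HFFs infected with HCMV-luciferase (MOI 1 PFU/cell) for 72 h; compounds tested at 2 doses, normalized to buffer and Salinomycin controls.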
Numbers stand for hits. Unless noted, calls come from the whole dose curve; as a rule, active = well fitted curve in the direction sought with a large enough effect; inconclusive = small, poorly fitted or top-dose-only effect, or another doubt; inactive = no such curve, though single readings can be large; an effect the other way counts as inactive or inconclusive.

Results for Cc1c(C2Nc3ccccc3C2C)[nH]c2ccccc12 (stereo unspecified) ?
HCMV inh: -85

What do the screens show for `Cc1cccc(NC2=Nc3ccccc3N3C2=Nc2c(c(C)nn2-c2ccccc2)C3c2ccc(O)c(O)c2)c1` (stereo unspecified)?
Tb PYK inh: inactive; Vaccinia Venus: inconclusive; LmPK inhibitor: inactive; HCMV inh: -97.1

What do the screens show for `CCCCNC(=O)C(c1ccc(OCC(=O)OC)c(C(=O)OC)c1)N(CCc1ccccc1)C(=O)CCCCCN1C(=O)NC(c2ccc(-c3ccccc3)cc2)C(C(=O)OCc2ccccc2)=C1C` (stereo unspecified)?
LmPK inhibitor: inactive

How did CCN1C(=O)[C@@H]2[C@@H](c3ccc(-c4cc(C(C)=O)cs4)cc3)N3CCC[C@@]3(C(=O)OC)[C@@H]2C1=O do in these assays?
VACV mCherry inh: inactive; Tb PYK inh: inactive; Vaccinia Venus: inactive; HCMV inh: inactive

How did CC(C)Cc1ccc(CN2CCCC(NC(=O)c3ccnn3C)C2)cc1 (stereo unspecified) do in these assays?
VACV mCherry inh: inactive; Tb PYK inh: inactive; Vaccinia Venus: inactive; LmPK inhibitor: inactive; HCMV inh: -80

What do the screens show for `S=C(NN=C1CCCCC1=NNC(=S)N1CCOCC1)N1CCOCC1`?
HCMV inh: inactive

Results for N#Cc1ccc(OCC(=O)OCC(=O)NCCC2=CCCCC2)cc1 ?
VACV mCherry inh: inactive; Tb PYK inh: inactive; Vaccinia Venus: inactive; LmPK inhibitor: inactive; HCMV inh: inactive

Results for COc1ccc(OCc2nc3ccc(S(=O)(=O)Nc4ccccc4Cl)cc3[nH]2)cc1 ?
VACV mCherry inh: inconclusive; Tb PYK inh: inactive; Vaccinia Venus: inconclusive; LmPK inhibitor: inactive; HCMV inh: inactive

Results for CCOc1ccc(NC(=O)Cn2cc(C(=O)c3ccc(CC)cc3)c(=O)c3cc(OC)c(OC)cc32)cc1 ?
VACV mCherry inh: inactive; Tb PYK inh: inactive; Vaccinia Venus: inactive; HCMV inh: inactive

How did CCCCN1C(C(=O)c2ccccc2)=C(OC(=O)CC)c2ccccc2S1(=O)=O do in these assays?
VACV mCherry inh: inconclusive; Tb PYK inh: inactive; Vaccinia Venus: inconclusive; HCMV inh: -107

How did OC[C@@H]1CN(Cc2ccc(-c3ccccc3)cc2)C[C@H](n2cnc3c(NCc4ccc(F)cc4)ncnc32)O1 do in these assays?
VACV mCherry inh: inactive; Tb PYK inh: inactive; Vaccinia Venus: inconclusive; HCMV inh: -84.7

How did CCCCCN1C(C(=O)c2ccccc2)=C(OC(=O)CC)c2ccccc2S1(=O)=O do in these assays?
VACV mCherry inh: inconclusive; Tb PYK inh: inactive; Vaccinia Venus: inconclusive; HCMV inh: -104

What do the screens show for `CCOC(=O)c1cn2nc(N3CCCC3)ccc2n1`?
VACV mCherry inh: inactive; Tb PYK inh: inactive; Vaccinia Venus: inactive; LmPK inhibitor: inactive; HCMV inh: inactive

How did COc1ccc(-c2n[nH]c(=S)n2-c2ccc3c(c2)OCCO3)cc1OC do in these assays?
Tb PYK inh: inconclusive; LmPK inhibitor: inconclusive; HCMV inh: inactive

How did O=C1N/C(=C/c2ccc(N3CCOCC3)o2)C(=O)N1c1cccc(Cl)c1 do in these assays?
Tb PYK inh: inconclusive; LmPK inhibitor: inactive; HCMV inh: -100

Results for COc1ccc(CCNC(=O)CSc2ccc(-c3ccccc3)nn2)cc1OC ?
VACV mCherry inh: inactive; Tb PYK inh: inactive; Vaccinia Venus: inactive; LmPK inhibitor: inactive; HCMV inh: inactive

Results for CCc1ccc(C(=O)c2cn(CC(=O)Nc3cc(OC)cc(OC)c3)c3ccc(CC)cc3c2=O)cc1 ?
VACV mCherry inh: inactive; Tb PYK inh: inactive; Vaccinia Venus: inactive; HCMV inh: inactive

How did COc1ccc(Cl)cc1NC(=O)CSC1=NN2CCCC(=O)N=C2S1 do in these assays?
VACV mCherry inh: inconclusive; Tb PYK inh: inactive; Vaccinia Venus: inactive; LmPK inhibitor: inactive; HCMV inh: -71

What do the screens show for `Cc1ccc(NC2=Nc3ccccc3N3C2=Nc2c(c(C)nn2-c2ccccc2)C3c2ccc(O)c(O)c2)cc1` (stereo unspecified)?
Tb PYK inh: inactive; Vaccinia Venus: inconclusive; LmPK inhibitor: inactive; HCMV inh: -63.8

How did Cc1ccnc(NS(=O)(=O)c2ccc(NC(=O)CCOc3ccccc3)cc2)n1 do in these assays?
VACV mCherry inh: inactive; Tb PYK inh: inactive; Vaccinia Venus: inactive; LmPK inhibitor: inactive; HCMV inh: inactive
